Hits are enriched below; roughly 2.4% of the tested compounds scored in any of these assays.
CHRM1 agonist – human M1 muscarinic receptor agonism; 360,000 tested, 0.33% active; P11229; CHO-K1 hM1, Fluo-8 calcium fluorescence, agonist mode; 0% DMSO, 100% acetylcholine EC100; AID 588814; activation, % at 3 µM;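 active means activation above the run's mean compound activation plus 3 SD, cut at about 16% in these data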;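 further: peak over basal fluorescence ratio within a 140 s kinetic read after compound addition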
Target sequence (P11229 whole entry, looked up): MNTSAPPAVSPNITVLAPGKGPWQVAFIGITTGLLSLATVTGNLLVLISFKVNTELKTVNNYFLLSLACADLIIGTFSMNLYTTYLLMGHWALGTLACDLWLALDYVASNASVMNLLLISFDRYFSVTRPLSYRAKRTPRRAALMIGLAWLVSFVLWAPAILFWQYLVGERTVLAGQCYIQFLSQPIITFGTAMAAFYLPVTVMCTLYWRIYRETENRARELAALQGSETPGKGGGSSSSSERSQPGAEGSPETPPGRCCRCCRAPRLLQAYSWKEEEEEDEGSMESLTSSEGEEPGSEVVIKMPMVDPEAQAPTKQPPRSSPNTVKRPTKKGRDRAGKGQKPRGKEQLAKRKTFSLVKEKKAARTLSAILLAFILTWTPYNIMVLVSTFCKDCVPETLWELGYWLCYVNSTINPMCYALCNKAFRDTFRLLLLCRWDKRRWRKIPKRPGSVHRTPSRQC
CHO-K1 Ca PAM – nonselective activator or artifact in parental CHO-K1 calcium assay; AID 602247; ATP EC20, Fluo-8 calcium fluorescence; 0% at ATP EC20, 100% at ATP max; 360,000 tested, 0.02% active; activation, % at 3 µM;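 active means activation above the run cutoff, the mean activation of all test compounds plus 3 SD, cut at about 40% in these data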;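 further: peak over basal fluorescence ratio in a 140 s read after ATP addition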
M1 PAM – potentiates human M1 receptor response to acetylcholine; P11229; CHO-K1 hM1, Fluo-8 calcium fluorescence, ACh EC20; 0% = ACh EC20, 100% = maximal ACh; activation, % at 3 µM; 360,000 tested, 0.088% active; AID 588819; in the data active means activation above about 19%, passing the limit was not always enough
CHO-K1 Ca antag – M1 antagonist counterscreen hit in parental CHO-K1 cells; ATP-induced calcium, Fluo-8 fluorescence; inhibition, % at 3 µM; 360,000 tested, 0.6% active; AID 602250;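 active means inhibition above a per-plate cutoff, the plate's mean sample inhibition plus 3 SD, cut at about 24% in these data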;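 further: 0% = DMSO plus EC80 ATP and 100% = DMSO alone without ATP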
CHO-K1 Ca ag – counter-screen for M1 agonists: effect in parental CHO-K1 cells; Fluo-8 calcium fluorescence; scaled to maximal ATP response, vehicle zero; activation, % at 3 µM; 360,000 tested, 0.48% active; AID 602248; in the data active means activation above about 15%;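 further: untransfected CHO-K1 host cells lacking M1 receptor as counterscreen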
CHRM1 antagonist – blocks human M1 muscarinic receptor; P11229; CHO-K1 hM1, Fluo-8 calcium fluorescence, ACh EC80 antagonist; inhibition, % at 3 µM; 360,000 tested, 1.3% active;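 active means percent inhibition above its own plate's cutoff, namely the mean of that plate's compound wells plus 3 SD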;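 further: peak over basal fluorescence ratio during 140 s after agonist addition; 0% = ACh EC80 plus DMSO and 100% = DMSO alone without agonist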
* marks the source's active call; other numbers are inactive results.

SMILES | CHRM1 agonist | CHO-K1 Ca PAM | M1 PAM | CHO-K1 Ca antag | CHO-K1 Ca ag | CHRM1 antagonist
COc1cccc(C(=O)N2CCN(C3CCC(c4ccccc4)CC3)CC2)c1OC (configuration not stated) | 42.8* | 2.4 | -10.8 | -12.2 | 1.1 | 21.6
CCOC(=O)C1=C(CC)Nc2ccccc2N/C1=N\S(=O)(=O)c1cc(Br)ccc1Br | -3.0 | -16.4 | -29.7 | 32.7* | 14.6 | 34.0*
Cc1ccc2sc(NC(=O)CN3C(=O)c4ccccc4C3=O)nc2c1C | -2.1 | 26.5 | 8.9 | -6.4 | 1.1 | -12.4
Cc1cccc(OCC(=O)Nc2ccc(N3CCN(C(=O)c4ccccc4)CC3)cc2)c1C | 0.9 | -3.0 | -12.4 | 3.7 | 9.8 | 26.9*
Cc1ccc(-c2c[n+](CC(=O)N3c4ccccc4Sc4ccccc43)c3n2CCC3)cc1 | -7.1 | -9.9 | -25.4 | 23.0 | -0.6 | 99.8*
O=C(COC(=O)Cc1ccc(F)cc1)NC1CCS(=O)(=O)C1 (configuration not stated) | 0.6 | -6.9 | 5.4 | -1.1 | 0.6 | -8.3
NCC(O)CN(c1ccccc1)c1ccccc1 (configuration not stated) | -4.8 | -9.3 | -4.4 | 11.9 | -0.4 | 6.7
CCCCCn1c(=O)c(-c2nc3ccccc3[nH]2)c(O)c2ccccc21 | -5.1 | 4.1 | -12.3 | -0.4 | 3.5 | 0.5
Cc1cc(C)c(NC(=O)CSc2nnc(CNC(=O)c3c(F)cccc3Cl)o2)c(C)c1 | -3.6 | 21.3 | 2.8 | -12.5 | 2.6 | -8.4
CC1(C)CC(=O)C2=C(C1)Nc1ccccc1[S@]2=O | -0.6 | -5.6 | -1.7 | -1.6 | 2.3 | 3.3
Cn1c(=O)[nH]c(=O)c2c1nc(SCC(=O)O)n2CCOc1ccccc1 | -8.8 | -1.4 | -26.0 | -5.9 | 1.8 | 54.7*
Cc1ccccc1/C=N/NC(=O)c1cccnc1 | 2.8 | 11.1 | 27.4* | -5.9 | -0.1 | -33.8
CCCc1cc(=O)[nH]c2nnc(SCC(=O)Nc3cccc(NC(C)=O)c3)n12 | 19.9* | -22.6 | 15.5 | 10.6 | -0.4 | 2.1
O=C(Nc1ncccc1O)C1CCN(S(=O)(=O)c2ccc3ccccc3c2)CC1 | -3.3 | -8.5 | -2.0 | 7.3 | 0.1 | 1.5
Cc1cc(C)c2c(=O)n(CC(=O)Nc3ccc(Br)c(C)c3)sc2n1 | 0.5 | 1.3 | 7.2 | -1.2 | 0.8 | -5.2
OC(CCN1CCCCC1)(c1ccccc1)C1C[C@@H]2C=C[C@H]1C2 (some centres not stated) | -8.6 | 12.3 | -26.0 | -0.7 | -0.1 | 98.8*
CC(C(=O)Nc1ccc(S(=O)(=O)N2CCCC2)cc1)N1CCCC(C(N)=O)C1 (configuration not stated) | -7.2 | -30.1 | -16.8 | 7.4 | 0.4 | 38.4*
COc1cccc(C(=O)Nc2nnc(SCC(=O)Nc3ccc(NC(C)=O)cc3)s2)c1 | -2.3 | -0.9 | 3.4 | -7.4 | 1.0 | -5.4
COc1cc(OC)cc(C(=O)NCC(=O)NC(C)c2ccccc2)c1 (configuration not stated) | 1.4 | -7.4 | 5.8 | 7.9 | 0.2 | 74.7*
COc1ccccc1NC(=O)Nc1nc(C(N)CC(C)C)cs1 (configuration not stated) | -1.5 | 10.1 | -2.0 | -13.6 | 1.2 | -3.3
CC1Cc2cc(-c3csc(NC(=O)Cc4cccs4)n3)ccc2N1S(C)(=O)=O (configuration not stated) | 0.7 | 9.1 | -12.1 | 8.8 | 11.0 | 26.3*
Cc1ccccc1C(=O)Oc1cc(N)n(S(C)(=O)=O)n1 | -4.6 | -14.9 | 6.8 | 24.2* | -0.6 | -4.2
COc1ccc([C@H]2CC(=O)C=C(c3cc(OC)ccc3OC)C2)cc1 | -5.7 | 8.6 | -0.7 | -13.0 | 0.4 | 7.5
CCc1nc(SCC(=O)Nc2cc(OC)ccc2OC)c2c(C)c(C)sc2n1 | -6.7 | -10.5 | -11.2 | -16.0 | 0.0 | 32.5*
CC(=O)Nc1ccc(S(=O)(=O)NC2C3(C)CCC(C3)C2(C)C)cc1 (configuration not stated) | 2.9 | -4.7 | 5.8 | -1.4 | 1.1 | -2.8
SMILES | CHRM1 agonist | CHO-K1 Ca PAM | M1 PAM | CHO-K1 Ca antag | CHO-K1 Ca ag | CHRM1 antagonist
COc1cc(NC(=O)c2cc3cccc(OC)c3o2)cc(C(=O)Nc2cccc(C(F)(F)F)c2)c1 | -1.9 | 3.5 | -6.8 | 1.8 | 0.8 | 14.3
Cn1cc(CNC(=O)c2cc(-c3ccccc3)nc3ccc(Br)cc23)cn1 | -8.0 | 13.8 | -10.0 | -6.8 | 3.4 | 8.8
CN=C1NC(C)(C)C2CCC(C)(CC2)S1 | -9.5 | 16.3 | -29.2 | -11.4 | 1.7 | 39.1*
C=C1C(=O)[C@]23C[C@H]1CCC2[C@@]1(C)C(C[C@@H]3O)[C@](C)(C(=O)OC)CC[C@@H]1OC(C)=O (some centres not stated) | -5.8 | -0.4 | -23.5 | 29.3* | 6.2 | 52.0*
CCCCCn1c(=O)[nH]c2cc(C(=O)O)ccc2c1=O | -0.4 | 11.2 | 9.6 | -0.8 | 0.2 | -9.4
CCOC(=O)C1=C(C)N(c2ccccc2)C(=O)NC1c1cccc([N+](=O)[O-])c1 (configuration not stated) | -8.9 | 6.4 | -23.2 | 0.1 | 0.4 | 68.1*
COC(=O)c1cc(=O)nc(NNC(C)=O)s1 | -5.6 | 12.1 | -2.2 | -2.6 | 0.0 | 3.1
Cc1cc(C(c2ccc(O)cc2)c2cc(C)c(O)cc2C)c(C)cc1O | 42.3* | 30.6 | 8.8 | 3.9 | 11.4 | 9.1
Cc1ccc(NC(=O)c2ccccc2NS(=O)(=O)c2ccc(Cl)s2)cc1 | -2.0 | 5.1 | -1.5 | 24.7* | 10.4 | 17.2
CC(C)(C)c1ccc(C(=O)Nc2cccc([N+](=O)[O-])c2)cc1 | -5.6 | 10.4 | -13.8 | -2.1 | 6.8 | 13.1
Cc1ccc(S(=O)(=O)N2C[C@H]3C(=O)C[C@@H]4C(=O)N(c5ccccc5)C(=O)[C@@H]4[C@@H]3C[C@H]2c2cccc(Cl)c2)cc1 | -2.1 | -1.2 | -5.5 | 31.0* | 5.2 | 23.4
COc1cc(OC)cc(C(=O)NC(C(=O)NCc2ccccn2)C(C)C)c1 (configuration not stated) | -9.0 | -14.3 | -29.0 | 11.2 | -0.3 | 78.5*
CCNC(=O)N1CCCC(C(=O)c2ccc(C(F)(F)F)cc2)C1 (configuration not stated) | -3.3 | 3.1 | -0.9 | -1.5 | 0.8 | -4.0
Fc1ccccc1-c1csc(=Nc2cccnc2)n1CC1CCCO1 (configuration not stated) | -8.2 | -8.4 | -7.7 | 3.3 | 4.0 | 8.9
Cc1ccc(NC(=O)C2(C)CCN2CCc2ccccc2)cc1 (configuration not stated) | -5.7 | 36.7 | 0.0 | -20.1 | 0.7 | -16.5
CCN(CC)CCNC(=O)c1ccc(NC(=O)c2ccc3c(c2)CCC3)cc1 | -9.5 | 15.6 | -11.1 | -15.6 | 2.4 | 14.2
COc1ccc(-c2nn(-c3ccccc3)cc2C(=O)NC(=S)Nc2cc(Cl)ccc2Cl)cc1 | 1.4 | 9.9 | 26.2* | -4.6 | -0.3 | -37.1
CCOc1ccccc1N1CCN(CC(O)COC2CCCc3ccccc32)CC1 (configuration not stated) | -10.8 | -0.6 | -31.1 | -12.7 | 5.6 | 47.5*
C/C(=N\NC(=O)c1c(Cl)c(C)nn1C)c1ccc(NC(=O)c2ccncc2)cc1 | -5.6 | 7.0 | 2.8 | 9.5 | 0.5 | -2.2
CC1=NOC(=O)/C1=C\c1ccc(-c2ccc(Br)cc2)o1 | 5.5 | 8.2 | -0.9 | 11.0 | 7.1 | 34.4*
O=C(COc1ccc2ccccc2c1Br)Nc1ncn[nH]1 | -4.7 | -10.8 | -4.6 | 14.6 | 19.2* | 6.3
Cc1c(C(=O)c2ccc(N(C)C)cc2)c2ccccn2c1CCC#N | -0.1 | -18.0 | 5.0 | 25.4* | 0.4 | 1.6

Bioassay records deposited in PubChem by The Scripps Research Institute Molecular Screening Center.
